USP10 inh – blocks human USP10 ubiquitin-rhodamine cleavage; Q14694; purified USP10, Ub-rhodamine fluorescence, 60 min; inhibition, % at 20 µM; 1.1% of 47,000 active
USP30 inh – human USP30 deubiquitinase inhibition | 5.3% of 47,000 active | AID 1645860 | Q70CQ3 | purified USP30, Ub-rhodamine cleavage fluorescence | inhibition, % at 25 µM
Target sequence (Q70CQ3 whole entry, looked up): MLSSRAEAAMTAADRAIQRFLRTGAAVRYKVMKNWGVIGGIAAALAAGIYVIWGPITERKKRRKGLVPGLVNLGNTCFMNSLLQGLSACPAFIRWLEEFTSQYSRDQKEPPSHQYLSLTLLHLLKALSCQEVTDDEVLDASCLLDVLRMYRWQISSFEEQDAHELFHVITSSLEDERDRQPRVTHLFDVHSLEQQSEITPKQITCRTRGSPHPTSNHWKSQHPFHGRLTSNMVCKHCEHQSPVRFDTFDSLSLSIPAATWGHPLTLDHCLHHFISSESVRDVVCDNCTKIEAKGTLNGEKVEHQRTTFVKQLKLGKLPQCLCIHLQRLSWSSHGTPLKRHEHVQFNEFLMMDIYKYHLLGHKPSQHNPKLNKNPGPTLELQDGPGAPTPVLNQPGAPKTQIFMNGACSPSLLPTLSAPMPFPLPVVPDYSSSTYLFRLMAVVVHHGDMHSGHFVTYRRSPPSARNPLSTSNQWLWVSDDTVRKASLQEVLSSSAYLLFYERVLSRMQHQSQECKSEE
USP28 block – human USP28 deubiquitinase inhibition; 3% of 47,000 active; purified USP28, Ub-rhodamine cleavage fluorescence, 30 min; Q96RU2; inhibition, % at 25 µM
USP17 block – human USP17-like deubiquitinase inhibition | A8MUK1 | purified USP17, Ub-rhodamine cleavage fluorescence, 3 h | inhibition, % at 50 µM | 6.5% of 47,000 active | AID 1645855
OTUD3 block – inhibitors of human OTUD3 deubiquitinase. 0.7% of 47,000 active. AID 1645858. purified OTUD3, Ub-rhodamine fluorescence, 2 h. inhibition, % at 25 µM
USP8 block – blocks human USP8 ubiquitin-rhodamine cleavage; AID 1645853; 4.2% of 47,000 active; P40818; purified USP8, Ub-rhodamine cleavage fluorescence, 30 min; inhibition, % at 20 µM
Active calls of the source: *; . = no result given. In the library only some 13% were active in any assay of this set; here they are far more common. No stated cut-off is given here; in the data, active means inhibition above about 30%; inactive means the rest.

SMILES | USP10 inh | USP30 inh | USP28 block | USP17 block | OTUD3 block | USP8 block
O=C(NNC1=NC2(CCCC2)Cc2ccccc21)c1cccnc1 | 4.8 | 31.9* | 3.9 | 26.3 | 0.5 | 5.5
O=C(Cc1n[nH]c(Cc2ccc(F)cc2)n1)Nc1cccc(F)c1 | 0.4 | -16.0 | -7.1 | . | -7.0 | -10.3
CC1(C(=O)Nc2ccc(Cl)cc2)Oc2cccnc2NC1=O (centres undefined) | -1.3 | -9.9 | 18.2 | -1.8 | 2.4 | -0.6
COc1ccc(Cc2nc(-c3ccc(=O)[nH]c3)no2)cc1OC | -2.0 | -1.0 | 32.9* | -38.0 | 8.1 | -34.6
COc1ccc(-c2c(C)c(C(=O)c3cc(OC)c(OC)c(OC)c3)n3ccc4cc(OC)c(OC)cc4c23)cc1OC | -9.6 | -196.0 | -158.3 | -8.5 | -39.0 | -13.9
Cc1ccc(NC(=O)CSc2nnc(-c3n[nH]c4c3CCC4)n2N)cc1C | 35.8* | 20.7 | -1.3 | 4.7 | 0.6 | 7.7
Nc1c(-c2ccccn2)nsc1C(=O)N1CCN(c2ccc(F)cc2)CC1 | 8.5 | 35.7* | 5.6 | 23.9 | 5.4 | 14.4
COc1ccc(NC(=O)Cn2c(=O)n(CCCC(=O)NC3CCCC3)c(=O)c3cc(Cl)ccc32)c(OC)c1 | 31.1* | 31.2* | -0.2 | 21.7 | 16.0 | 6.9
COc1ccc(NC(=O)c2ccc(-c3ccc(N4CCOCC4)nn3)cc2)c(OC)c1 | -1.2 | 17.9 | -4.9 | -4.3 | -3.7 | 26.7
CCOc1ccc(CCNC(=O)CCC2=NS(=O)(=O)c3ccccc3N2)cc1 | 4.0 | 14.3 | 14.0 | 8.9 | 7.3 | 3.1
CCNC(=O)c1cn(-c2ccc(S(=O)(=O)N3CCCC(C)C3)cn2)cn1 (centres undefined) | 1.8 | . | . | 44.0* | -0.1 | 5.2
COCCCNC(=O)c1ccc(Cn2c(=O)c3ccccc3n(CC(=O)NCc3ccco3)c2=O)cc1 | -2.1 | -5.4 | -3.2 | -33.8 | -16.7 | -22.3
COc1ccccc1C(=O)N[C@H]1[C@H](O)[C@H](O)C[C@@H]1c1ccccc1C | 0.9 | 13.1 | 7.9 | 14.6 | -7.4 | 1.8
COc1ccc(CCNC(=O)c2cnc3c(-c4cccc(C)c4)c(C)nn3c2C)cc1OC | -1.3 | -16.7 | 39.0* | 0.3 | -4.1 | 2.7
CC1=C(C(=O)Nc2ccccc2Cl)C(c2ccc(C#N)cc2)NC(=O)N1 (centres undefined) | 0.3 | -22.4 | -11.8 | -6.8 | -7.8 | -19.6
CCc1ccc(-n2c(C)cc(/C=C3\C(=N)N4N=CSC4=NC3=O)c2C)cc1 | 40.1* | -432.5 | -135.5 | 46.0* | -120.9 | 62.0*
CCN1CCCC1CNS(=O)(=O)c1ccccc1-c1nc(-c2ccc(C)cc2)no1 (centres undefined) | 2.2 | -16.9 | -22.9 | -19.8 | -13.3 | -5.7
Cc1ccc(C)c(S(=O)(=O)N2CCC3(CC2)NCCN=C3NC2CCCC2)c1 | -0.3 | -0.7 | -0.7 | -1.9 | -7.5 | -2.4
CC(C)(C)C1CCC(C(=O)Nc2nc3c(s2)CN(Cc2ccccc2)CC3)CC1 (centres undefined) | -4.4 | -270.8 | -58.1 | -60.0 | -64.3 | -17.1
C=C1NC(=O)[C@@H](CC)NC(=O)CNC(=O)[C@H](Cc2c[nH]c3cccc(OC)c23)NC(=O)[C@H](Cc2c[nH]c3ccccc23)NC(=O)c2csc(n2)[C@@H](C)NC(=O)CN(C)C1=O | -2.0 | 7.5 | -1.7 | 31.7* | -6.8 | 10.2
Cc1cc(=O)n(CC(=O)N2CCCc3ccccc32)c(N2CCOCC2)n1 | 1.2 | -14.3 | -2.1 | -0.4 | 0.0 | 4.3
CN1CCCN(C(=O)c2cn(-c3ccc(-c4nc(C(C)(C)C)no4)cn3)cn2)CC1 | 2.3 | 9.3 | 5.7 | 9.8 | 8.0 | 15.8
CCc1ccccc1NC(=O)c1cc2c(n(-c3ccccc3)c1=O)CCCC2=O | 0.0 | 12.7 | -5.7 | 3.5 | 3.3 | -0.6
COc1ccc(C(=O)Nc2ccc3nc(C)c(C)nc3c2)cc1 | 0.1 | -9.8 | 21.4 | -4.9 | -4.9 | -7.5
O=C(c1ccncc1)N1C[C@H]2C[C@H]3[C@](C1)(CN(Cc1ccccc1)S3(=O)=O)O2 | 0.8 | -4.5 | -11.9 | -17.5 | -6.7 | -40.5
SMILES | USP10 inh | USP30 inh | USP28 block | USP17 block | OTUD3 block | USP8 block
Cc1nn(C)c(C)c1CC(=O)Nc1nnc(C2CCCCC2)s1 | 2.5 | 25.9 | 40.8* | 11.5 | 18.8 | -0.4
Cc1nn(C)cc1S(=O)(=O)Nc1ccn(Cc2cccc(F)c2)n1 | 1.3 | 4.4 | -0.9 | -1.3 | 4.2 | 0.7
COc1ccc(-c2cn(-c3ccc(SC(F)F)cc3)c3[n+]2CCC3)cc1OC | 0.7 | 30.0* | 13.6 | 8.8 | 8.6 | 1.1
CN1CCC(C(=O)N2CCC[C@@H]3[C@H]2C/C=C/Cc2ccccc2OCC(=O)N3C)CC1 | 0.3 | 2.4 | 5.1 | 0.2 | 3.7 | 4.3
O=C(c1ccc2noc(-c3ccc(F)cc3)c2c1)N1CCN(c2ccccc2F)CC1 | -5.1 | -120.7 | -5.8 | -37.4 | -5.8 | -26.6
Cc1ccc(C(=O)NCCc2nnc3ccc(SCc4c(F)cccc4Cl)nn23)cc1 | 2.2 | 30.2* | 15.7 | 5.9 | 8.2 | 15.2
Cc1cccc(O)c1C(=O)O[C@H](C)c1cccc2nc3c(C(=O)O)cccc3nc12 | 7.3 | -1.9 | 12.7 | 38.5* | 4.0 | -6.4
Cc1ccccc1CN1CCOC(c2ccc(Nc3ccc(F)cn3)cn2)C1 (centres undefined) | 5.4 | -22.6 | 20.2 | 0.1 | -4.9 | 12.4
Cc1ccc(NC(=O)Cn2c(C)ncc(C(=O)NC3CC3)c2=O)c(C)c1 | 0.7 | -4.8 | -14.2 | -5.5 | -1.2 | -2.4
COc1ccc(S(=O)(=O)N2CCC3(CC2)CC3c2nc(-c3cccnc3)no2)c(C)c1 (centres undefined) | 5.1 | 36.3* | 4.7 | 19.0 | 10.2 | 0.5
COc1cc([C@@H]2c3cc4c(cc3[C@H](O)[C@H]3COC(=O)[C@@H]23)OCO4)cc(OC)c1OC | 7.7 | 70.5* | 34.8* | 62.8* | 9.3 | 1.9
COc1ccc(-c2ncc(NC(=O)C3CC3)cn2)cc1 | -1.1 | 11.8 | -1.7 | -0.1 | 4.8 | -62.3
CN1CC(=O)N(C2CCNC2)Cc2c(NC3Cc4ccccc4C3)ncnc21 (centres undefined) | -3.5 | 11.5 | 19.7 | 49.9* | 1.0 | 11.6
O=C(CCC1=NS(=O)(=O)c2ccc(C(F)(F)F)cc2N1)NCc1ccccc1 | 8.5 | -13.0 | 0.8 | 12.2 | 2.8 | 23.7
CC(=O)C1C(=O)C=C(c2ccccc2)CC1c1ccccc1 (centres undefined) | 4.4 | 2.6 | 5.5 | 31.5* | 6.7 | 10.6
Cc1c(C(=O)Nc2ccccn2)oc2ccccc12 | -0.8 | . | . | 13.5 | 1.2 | -2.0
COc1ccccc1NS(=O)(=O)c1cccc(C(=O)N2CCCCCC2)c1 | 12.9 | 36.1* | 13.1 | 4.7 | 5.0 | -36.8
O=C(O)CCC(=O)Nc1cccc(-c2nnc(-c3ccccc3)o2)c1 | 2.9 | 33.0* | 8.4 | 19.4 | 9.2 | 14.8
COc1cccc(CNC(=O)c2nc3c(s2)CCNCC3)c1 | -5.8 | -9.5 | 7.3 | 33.8* | -3.4 | 53.7*
CCOC(=O)C1=C(CN2CCN(c3ccccc3F)CC2)NC(=O)NC1c1ccccc1 (centres undefined) | 5.8 | 3.0 | 0.5 | -7.5 | -9.6 | -9.3
O=C(NCc1ccco1)c1ccc2c(=O)n(Cc3ccco3)c(=O)[nH]c2c1 | 2.1 | -22.3 | 19.6 | 40.2* | 14.7 | 0.8
